# Reference: PubChem BioAssay AID602281 (The Scripps Research Institute Molecular Screening Center, 2012)
# Among all 360,000 compounds or so, about 2,900 (0.81%) were called active.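 How the source made its calls: active means inhibition above the mean inhibition across every tested compound plus 3 SD (cut at about 22% in these data); inactive means the rest.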 For the sample, actives were picked, then their nearest neighbours and some compounds at random.
# Molecular target: Perilipin-5 (Homo sapiens) + 1-acylglycerol-3-phosphate O-acyltransferase ABHD5 (Homo sapiens) (UniProt Q00G26+Q8WTS1)
# Sequence (Q00G26 whole entry, looked up): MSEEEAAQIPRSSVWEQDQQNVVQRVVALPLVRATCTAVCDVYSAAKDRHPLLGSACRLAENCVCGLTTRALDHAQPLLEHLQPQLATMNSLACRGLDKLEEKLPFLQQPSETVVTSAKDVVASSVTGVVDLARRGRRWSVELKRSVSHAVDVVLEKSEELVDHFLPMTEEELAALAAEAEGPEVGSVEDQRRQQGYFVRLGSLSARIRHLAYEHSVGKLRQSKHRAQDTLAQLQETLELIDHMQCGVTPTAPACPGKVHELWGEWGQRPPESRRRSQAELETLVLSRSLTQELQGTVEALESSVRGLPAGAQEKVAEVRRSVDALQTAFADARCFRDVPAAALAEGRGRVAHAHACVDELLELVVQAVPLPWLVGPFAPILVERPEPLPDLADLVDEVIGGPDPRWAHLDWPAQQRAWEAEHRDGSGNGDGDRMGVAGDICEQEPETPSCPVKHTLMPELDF
# Sequence (Q8WTS1 whole entry, looked up): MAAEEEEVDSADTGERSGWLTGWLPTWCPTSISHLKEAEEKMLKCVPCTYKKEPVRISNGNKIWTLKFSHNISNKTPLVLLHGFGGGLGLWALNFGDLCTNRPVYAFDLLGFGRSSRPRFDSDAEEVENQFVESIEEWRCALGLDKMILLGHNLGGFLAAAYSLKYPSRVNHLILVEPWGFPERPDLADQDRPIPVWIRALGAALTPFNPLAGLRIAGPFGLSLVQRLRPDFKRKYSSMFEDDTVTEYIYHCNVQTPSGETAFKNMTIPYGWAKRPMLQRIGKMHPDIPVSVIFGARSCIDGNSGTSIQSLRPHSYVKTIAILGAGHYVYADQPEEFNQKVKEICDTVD
# Experiment: blockers of ABHD5 binding to perilipin-5 – cell lysate, split luciferase complementation, luminescence, primary screen (AID 602281);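 further: 0% = DMSO only wells and the 100% control is not disclosed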
# Settings: Split G. princeps luciferase complementation, 4 h, at 4 µM, active compounds read high
row,SMILES,inhibition
1,CCS(=O)(=O)Nc1ccc(C(=O)NCCSc2ccccc2)cc1,-5.43% (inactive)
2,Cc1cc2c(c(=O)n1C)C(C(C)C)C(C#N)=C(N)O2 (stereo not given),1.5% (inactive)
3,N#Cc1ccc(C2N=C(c3ccccc3)NO2)cc1 (stereo not given),5.57% (inactive)
4,CCn1c(SCC(=O)Nc2cc(C)ccc2C)nnc1-c1cnccn1,7.43% (inactive)
5,COc1ccc(-c2cc(C(F)(F)F)nc(S(C)(=O)=O)n2)cc1OC,26.6% (active)
6,Cc1ccc(NC(=S)N2CCN(c3ncccn3)CC2)cc1C,5.22% (inactive)
7,Cc1cc(SCC(=O)NCCN2C(=O)CSC2=O)nc2ccccc12,1.93% (inactive)
8,CCc1ccc(-c2cc(C(=O)NN3CCN(C)CC3)c3ccccc3n2)cc1,11.1% (inactive)
9,O=C(NC1CCCCC1)C(c1cc2ccccc2o1)n1c(=O)c(-c2ccco2)nc2ccccc21 (stereo not given),78.2% (active)
10,COc1ccc([N+](=O)[O-])cc1N(CC(=O)Nc1ccccc1C(=O)N1CCOCC1)S(C)(=O)=O,-1.59% (inactive)
11,Cc1ccccc1CN1C[C@@H]2C[C@@H](c3ccc4nsnc4c3)N3CCC[C@@]23C1=O,0.89% (inactive)
12,Cc1cc(NC(=O)COC(=O)COc2ccc(Cl)cc2C)c([N+](=O)[O-])cc1C,4.5% (inactive)
13,COc1ccc(Cl)cc1NC(=O)CCS(=O)(=O)c1ccc(Br)cc1,-6.29% (inactive)
14,O=C(c1c(F)cccc1F)N1CCN(S(=O)(=O)c2ccc3c(c2)OCCO3)CC1,-12.9% (inactive)
15,CCOc1ccccc1NC(=S)C(=C([O-])c1ccc2c(c1)OCCO2)[n+]1ccc(CC)cc1,-7.74% (inactive)
16,CCCCC(=O)N/N=C(\C)CC(=O)Nc1cc(Cl)ccc1OC,22.2% (active)
17,CC(Sc1nncs1)C(=O)NCc1ccc2c(c1)OCO2 (stereo not given),-10.2% (inactive)
18,Nc1ccc2nc3c(=O)[nH]c(=S)[nH]c3nc2c1,35% (active)
19,CCOC(=O)N1CCN(S(=O)(=O)c2ccc3c(c2)C(C)C(=O)N3)CC1 (stereo not given),2.99% (inactive)
20,CN1CCN(C2Cc3ccc(Cl)cc3Sc3ccc(F)cc32)CC1 (stereo not given),10.5% (inactive)
21,CC(C)c1ccc2oc(=O)cc(CN3CCN(Cc4ccccc4)CC3)c2c1,-1.39% (inactive)
22,O=C1Cc2cc(S(=O)(=O)Nc3cccc(F)c3)ccc2N1,-4.67% (inactive)
23,COc1ccc(C(=O)/C=C/Nc2ccccn2)cc1,0.9% (inactive)

row,SMILES,inhibition
1,COc1ccc2c(c1OC)C(=O)OC2Nc1nc(-c2ccccc2)cs1 (stereo not given),38.8% (active)
2,CN(C)CCCNC(=O)/C=C/c1ccc(OCc2c(F)cccc2Cl)cc1,28.6% (active)
3,CN(C)c1cc(N)c2ccccc2n1 (tested in a mixture with another compound),-3.32% (inactive)
4,CCOc1ccc(N(CC(=O)NCCc2ccc(OC)cc2)S(C)(=O)=O)cc1,-0.93% (inactive)
5,COC(=O)[C@@]12C[C@@H](CC(=O)N3CCC(c4ccccc4)CC3)C(=O)N(Cc3ccccc3)C1=CCC(C)(C)C2,4.36% (inactive)
6,N#Cc1ccccc1S(=O)(=O)N1CCN(C(=O)c2cc(-c3ccccc3)nn2-c2ccccc2)CC1,-8.95% (inactive)
7,Cc1ccc2c(c1)C1CN(C)CCC1N2S(=O)(=O)c1ccc(Oc2ccc([N+](=O)[O-])cc2)cc1 (stereo not given),15.8% (inactive)
8,COC(=O)c1nc(NC(=O)c2ccc(C(C)(C)C)cc2)n[nH]1,81.5% (active)
9,CC(=O)Nc1ccc(NC(=O)c2ccc3c(c2)C(=O)N(c2ccccc2C)C3=O)cc1,6.37% (inactive)
10,Cc1ccc(Cc2c(-c3ccccc3)nc3ccc(Cl)cn23)cc1,-3.87% (inactive)
11,O=C(NNC(=O)c1ccc(Cl)cc1Cl)c1cccs1,3.54% (inactive)
12,COc1cccc2sc(N(CCCN(C)C)C(=O)C(c3ccccc3)c3ccccc3)nc12,43.5% (active)
13,Cc1cccc(C)c1NC(=O)C(Cl)C(=O)c1ccccc1 (stereo not given),38.3% (active)
14,c1ccc2c(c1)C(=NC1CCCCC1)NC2=NC1CCCCC1,10.2% (inactive)
15,CC1Cc2ccccc2N1CC(=O)Nc1ccc2c(c1)OC(F)(F)O2 (stereo not given),-17.3% (inactive)
16,CN(CC(=O)NCCc1ccc(F)cc1)CC(=O)Nc1ccc(F)c(F)c1F,3.93% (inactive)
17,O=C(Cn1c(=O)n(Cc2ccco2)c(=O)c2ccccc21)NCC1CCCO1 (stereo not given),-2.17% (inactive)
18,COC(=O)Cc1ccc(N(Cc2ccccc2F)S(=O)(=O)c2ccc(Br)cc2)cc1,0.04% (inactive)
19,Nn1c(SCC(=O)NC2CCCc3ccccc32)nnc1C1CC1 (stereo not given),10.4% (inactive)
20,CC(=O)Oc1ccc(C)cc1N1C(=O)c2ccc(C(=O)O)cc2C1=O,0.33% (inactive)
21,CCC(C(=O)Nc1c(C)cccc1C)n1c(-c2cc(C)cs2)nc2ccccc21 (stereo not given),-1.93% (inactive)
22,OC1CSc2nc3ccccc3n2C1 (stereo not given),1.22% (inactive)
23,CCc1ccccc1NC(=O)/C(=C/c1ccccc1)c1ccccc1,-13.9% (inactive)

row,SMILES,inhibition
1,Cc1nc2ccccn2c1C(=O)NN=C1CCN(C)CC1,-0.19% (inactive)
2,CC(C)(C)C(=O)N1CCC[C@@]1(CO)C(=O)O,0.41% (inactive)
3,O=C(O)c1ccc2c(c1)C(=O)N(c1ccc(/C=C/C(=O)c3ccccc3)cc1)C2=O,50.4% (active)
4,O=C(CS(=O)(=O)Cc1ccccc1)Nc1cccnc1,-3.38% (inactive)
5,COc1ccc(CNC(=O)/C(C#N)=C/c2cccc(OC)c2OC)cc1,36% (active)
6,CCc1ccccc1S(=O)(=O)Cc1ccc(C(=O)NCCc2ccccc2)o1,0.54% (inactive)
7,COC(=O)C1(C)NC(c2ccc(C)cc2)C2C(=O)N(c3ccc(F)cc3)C(=O)C21 (stereo not given),4.79% (inactive)
8,CCC(C(=O)OCCN(CC)CC)c1ccccc1 (stereo not given),49.6% (active)
9,CN(CC1CCCN(CCc2cccc(C(F)(F)F)c2)C1)C(=O)c1ccc2nc[nH]c2c1 (stereo not given),-0.06% (inactive)
10,Cc1noc(C)c1NC(=O)Nc1ccc2c(c1)C(=O)N([C@H](C)CO)C[C@H](C)[C@@H](CN(C)S(=O)(=O)c1cn(C)cn1)O2,3.26% (inactive)
11,CC1(Oc2ccccc2-c2ccno2)CCN(Cc2ccc(-c3ccccc3)o2)C1 (stereo not given),24.9% (active)
12,CC(=O)N[C@H]1[C@H]([C@H](O)[C@H](O)CO)OC(C(=O)O)=C[C@@H]1O,1.93% (inactive)
13,O=C(NCc1ccccc1Cl)c1csc([C@@H]2O[C@H](CO)[C@@H](O)[C@H]2O)n1,-7.69% (inactive)
14,COc1cccc(-c2sc3ccc(OC)cc3c2-c2ccc(OCCN3CCCCC3)cc2)c1,14.8% (inactive)
15,O=C(CN1CCN(c2ccccc2F)CC1)c1ccc2c(c1)OCO2,1.72% (inactive)
16,CCCCN(C(C)=O)c1ccc2c(c1)C1CC2CCN1Cc1ccccc1 (stereo not given),-6.18% (inactive)
17,C=CCNC(=S)/N=c1/ccccn1Cc1ccccc1,-6.7% (inactive)
18,CCCCN(Cc1ccccc1)C(=O)C1CCN(Cc2sccc2C)CC1,1.95% (inactive)
19,CCN(CC)CCN(C(=O)c1ccc2c(c1)CCCC2)c1nc2c(OC)cccc2s1,25% (active)
20,CN=C(c1ccccc1)c1c(C)cccc1C,4.42% (inactive)
21,CC(=O)OCCOCn1cnn2c(=O)c(Br)c(C)nc12,-1.92% (inactive)
22,CN(C)NC(=O)c1csnc1-c1c(Cl)cccc1Cl,-5.5% (inactive)
23,O=C(COC(=O)c1cnccn1)Nc1cccc2ccccc12,-5.15% (inactive)

row,SMILES,inhibition
1,NC(=O)C(Cc1ccccc1)NC(=O)C12CC3CC(CC(C3)C1)C2 (stereo not given),-7.59% (inactive)
2,Cc1ccc(-c2ccc(CN3C(C(C)C)C(=O)N(Cc4cn(CCC5OCCCO5)nn4)CCS3(=O)=O)cc2)cc1 (stereo not given),-3.62% (inactive)
3,c1cc(-c2ccc3[nH]ccc3c2)n2ccnc2c1,0.38% (inactive)
4,COc1ccc(CCNC(=O)c2ccc(CS(=O)(=O)c3ccc(Br)cc3)o2)cc1OC,5.5% (inactive)
5,CCC(=O)NC(Nc1cc(C)ccn1)(C(F)(F)F)C(F)(F)F,7.47% (inactive)
6,COc1ccc(-n2cc(CNC3CCOCC3)c(-c3cccc(F)c3)n2)cc1,24.7% (active)
7,Cc1ccc2c(c1)N(CC(=O)N1CCC(C)CC1)C(=O)c1cccnc1O2,-5.07% (inactive)
8,O=C(Cn1nc(C(=O)O)c2ccccc2c1=O)Nc1ccc(F)cc1,4.56% (inactive)
9,COC(=O)[C@@H](NC(=O)Nc1cc(Cl)ccc1C)C(C)C,15.4% (inactive)
10,O=C(/C=C/c1ccccc1)c1ccoc1,23% (active)
11,CCN(CC)c1ccc(NC(=O)c2ccc(Cl)nc2)cc1,-1.77% (inactive)
12,C=C(C)C(=O)Nc1cccc(C2=NOC3(C2)C[C@H](C(N)=O)N(C(=O)C(c2ccccc2)c2ccccc2)C3)c1 (stereo not given in full),0.12% (inactive)
13,COc1ccc(CNC(=O)c2c[nH]c3c(OC)cc(OC)cc3c2=O)cc1,-1.89% (inactive)
14,COc1cc(/C=C(\C#N)C(=O)Nc2ccc3ccccc3c2)c([N+](=O)[O-])cc1OC,-3.38% (inactive)
15,Cc1ccc(S(=O)(=O)N[C@H](CO)C(C)C)cc1,2.76% (inactive)
16,Cc1nc2sc(C(c3ccco3)N3CCOCC3)c(O)n2n1 (stereo not given),26.3% (active)
17,COc1ccc(C2=NOC3(CC(=O)N(c4ccc(Cl)cc4)C3=O)C2)c(OC)c1 (stereo not given),0.13% (inactive)
18,CC(C)CCOc1ccc(C(=O)C[N+]2(C)CCOCC2)cc1,1.19% (inactive)
19,CCC1(c2ccccc2)NC(=O)N(CC(=O)Nc2ccccc2C(=O)NC2CCCC2)C1=O (stereo not given),-4.04% (inactive)
20,CCOc1ccc(NC(=S)NC(=O)/C=C/c2ccc(OC)cc2)c([N+](=O)[O-])c1,2.26% (inactive)
21,COc1cc(/C=C/CNC[C@H]2O[C@@H](n3cnc(C(N)=O)n3)[C@H](O)[C@@H]2O)ccc1O,9.45% (inactive)
